Drawing on PubChem BioAssay AID2685 (National Center for Advancing Translational Sciences (NCATS), 2010), this text covers Potency, cell number change and lipid storage change, negative = inhibition for 63 molecules.

About 2,100 (0.66%) of roughly 320,000 compounds were called active. About 53% were inconclusive and are not listed. Calls come from the whole dose curve; as a rule, active = well fitted inhibition curve with a large enough effect in the signal ratio, with a control signal flat (not every such curve was filed as active); inconclusive = small, poorly fitted or top-dose-only effect, or effect the other way, or a change in a side signal; inactive = flat fitted curve, though single readings scatter; the % refers to the signal ratio. Many of the other results were omitted from the sample, so actives are more common in it than they were.
Potency is the fitted concentration of half-maximal effect.

This assay can be described thus: qHTS Assay for Lipid Storage Modulators in Drosophila S3 Cells.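 For cell number change: cells counted by Cell Tracker Red CMTPX staining in the red channel.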 For lipid storage change, negative = inhibition: % is set by controls: 0 for no effect and ±100 for the full control effect. The settings on record: BODIPY lipid droplet fluorescence, 18-24 h, cells fed with added oleic acid; cell number change: measured here: cell count max response; series mostly up to 46.1 µM. Summed up: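 Drosophila S3 cells got compounds at several concentrations plus oleic acid (400 uM solution). Laser-scanning cytometry with 488 nm excitation read lipid droplets at 500-530 nm and cells at 575-640 nm. Percent activity was relative to 20 uM Triacsin C.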
(In qHTS, concentration-response curves come from the screen itself.)
Regarding `O=[N+]([O-])c1cc([N+](=O)[O-])c(Oc2c(F)ccc(F)c2F)cc1NN1CCCCC1`, the Potency entry was “inactive” and the cell number change was -0.599%.

Regarding `O=c1[nH]n2cc(-n3cc([N+](=O)[O-])cn3)cnc2c1Br`, the Potency entry was “inactive”. For `COc1ccc(CC(=O)OCC(=O)N2CCCc3ccccc32)cc1`, the Potency entry is “inactive” and the cell number change was -4.06%.

As for `C=CCn1c(CNC(=O)c2ccccc2F)nnc1SCC(=O)NC(C)c1ccccc1` (stereo not given), the Potency result is “inactive” and the cell number change was 1.35%.

`Cc1ccc(N=Nc2ccc(C)cc2NC(=O)Nc2ccccc2F)cc1`: the Potency result was “inactive” and the cell number change is 4.52%. In the same order, the values of `O=C(NCCO)C(=O)Nc1cc2c3c(c1)CCN3C(=O)CC2` are “inactive” and -29%. For `Cc1nc2scc(C)n2c(=O)c1S(=O)(=O)NCCc1ccc(Cl)cc1` the same measures were “inactive” and -15.9%. `COC(=O)c1ccc(C2c3[nH]c4ccccc4c3C[C@H]3C(=O)N(C4CC4)CC(=O)N23)cc1` (stereo not given in full): the Potency entry is “inactive” and the cell number change is -1.73%.

In the case of `COC(=O)C1=C(C)C(c2cccs2)NC(=O)N1C` (stereo not given), the Potency result is “inactive” and the cell number change is 10.6%.

Turning to `Cc1ccc(NC(=O)CSc2ccc3nnc(-c4cccnc4)n3n2)cc1`, the Potency entry is “inactive” and the cell number change turned out to be -9.27%. For the molecule `O=C(NCC1CCCO1)c1ccc2c(c1)C(=O)N(c1cccc([N+](=O)[O-])c1)C2=O` (stereo not given), the Potency is 0.82 µM (active) and the cell number change is -9.52%. With `COc1cccc(OCc2cc(C(=O)N3CCC(c4ccncc4)CC3)no2)c1`, the Potency was 4.11 µM (active). As to `CSc1ccc(NC(=O)N2CCN(c3nc4ccccc4s3)CC2)cc1`, the Potency entry was “inactive”. For `COc1ccc(C(C(=O)NC2CCCC2)N(Cc2cccnc2)C(=O)Cc2cccs2)c(OC)c1` (stereo not given), the Potency is 7.31 µM (active) and the cell number change was -10.9%. For `N#Cc1cn(Cc2ccccc2)c(=O)[nH]c1=O`, the Potency entry is “inactive” and the cell number change came out at 17.6%.

On to `CC(Sc1cccc(C(F)(F)F)c1)C(=O)NC(N)=O` (stereo not given), for which the Potency entry is “inactive” and the cell number change worked out at 10.6%.

`COc1ccc(NC(=O)CC2C(=O)NC3CCCCC3N2C(=O)c2ccc(F)cc2)cc1` (stereo not given): the Potency entry was “inactive” and the cell number change was 6.58%. In the same order, the values of `c1coc(C2Nc3cccc4cccc(c34)N2)c1` are “inactive” and -0.664%. In the same order, the values of `O=[N+]([O-])/C=C/c1cn(Cc2ccc(F)cc2)c2ccccc12` are 20.6 µM (active) and -17.9%.

With `O=C1NN(c2ccc(Cl)c(Cl)c2)C(=O)/C1=C/c1cccc(OC(=O)c2cccs2)c1`, the Potency is 23.1 µM (active) and the cell number change is -11.7%. In the same order, the values of `COc1cc(OC)c(NC(=O)C(=O)CC(=O)c2ccc(C)cc2C)cc1Cl` are “inactive” and -12.6%. In the same order, the values of `CCc1nc2ccccc2c(C(=O)OCC(=O)NCc2ccco2)c1C` are “inactive” and 16.5%. For `COc1cccc(C(=O)Nc2nc3ccccc3[nH]2)c1` the same measures were “inactive” and 17.8%. For `COC(=O)CCC(=O)Nc1ccc(Br)cc1`, the Potency entry is “inactive” and the cell number change came out at -3.41%. `CCOc1ccc(CCNC(=O)CCn2cccc2)cc1OCC`: the Potency result is “inactive” and the cell number change was determined as 0.009%. `C=CCN1C(=O)/C(=C\c2ccc(Cl)cc2)N=C1SCC(=O)NC1CCCCC1`: the Potency entry is “inactive” and the cell number change stood at 1.87%. Turning to `Cc1cc(OCC(O)CNC(C)(C)C)ccc1Cl` (stereo not given), the Potency entry is “inactive” and the cell number change was 3.23%. Turning to `O=C(COC(=O)/C=C/c1ccccc1)NCc1ccccc1Cl`, the Potency result is “inactive”. Take `COc1cc(F)c(C2=CC(=O)C[C@H](c3ccc(F)cc3)C2)cc1F`: the Potency is 0.731 µM (active) and the cell number change is -1.88%.

On to `CC(=O)c1ccc(OC(C)C)c(CC(C(N)=O)C(N)=O)c1`, for which the Potency is 25.9 µM (active). On to `COCCN(C(=O)c1ccccc1F)c1nc(-c2ccc(OC)cc2)cs1`, for which the Potency result is “inactive” and the cell number change was -17.2%.

As to `CCc1nn(CCCC(=O)NCc2ccccc2C)c(=O)c2cc3occc3n12`, the Potency entry was “inactive” and the cell number change is -19.5%. Turning to `Cc1nc2c(sc(=S)n2Cc2ccco2)c(=O)n1CC(=O)Nc1ccccc1Cl`, the Potency result is “inactive” and the cell number change was 8.56%. In the same order, the values of `CC(C)CC(NC(=O)C1CCC(=O)N1C(=O)OCc1ccccc1)C(=O)NC(Cc1ccccc1)C(N)=O` (stereo not given) are “inactive” and 10.8%. As for `COC(=O)c1cc(C)sc1NC(=O)CN1CCN(C(=O)c2ccco2)CC1`, the Potency is 1.84 µM (active) and the cell number change was 3.78%.

`O=C(COc1ccc(/C=N/NC(=O)c2ccccc2O)cc1)Nc1ccccc1`: the cell number change was -17.8% and the lipid storage change, negative = inhibition was 9.4% [at 9.22 µM] (inactive). As for `Cc1cc(C)n2nc(Sc3ncccc3[N+](=O)[O-])nc2n1`, the Potency entry is “inactive” and the cell number change amounted to -8.83%. In the case of `CC1CCN(C(=O)c2[nH]cnc2C(=O)NCC(=O)OCc2ccccc2)CC1`, the Potency entry is “inactive” and the cell number change turned out to be 12.3%. For `CCOC(=O)c1ccc(N(CC(=O)NC2CCCCC2)C(=O)CNC(=O)c2ccco2)cc1` the same measures were “inactive” and 11.2%. In the same order, the values of `O=C(CCNS(=O)(=O)c1ccccc1C(F)(F)F)N1CCN(C(c2ccccc2)c2ccccc2)CC1` are “inactive” and 9.11%. Turning to `Cc1ccc(/C=N/NC(=O)c2ccco2)s1`, the Potency result is “inactive” and the cell number change came out at -9.87%. In the same order, the values of `Cc1ccc2nc3c(cc(C(=O)NCc4ccco4)c(=N)n3Cc3ccco3)c(=O)n2c1` are “inactive” and -5.34%.

For `COc1ccc(S(=O)(=O)N(C)CC(=O)Nc2ccc3c(c2)OCO3)cc1`, the Potency result was “inactive” and the cell number change turned out to be -1.44%.

For the molecule `COc1ccc(S(=O)(=O)N2CCCCC2)cc1NCC(=O)Nc1ccc(C)cc1`, the Potency result was “inactive” and the cell number change was determined as -1.26%.

For `O=C(NCCS(=O)(=O)N1CCN(c2ccccc2)CC1)c1ccc(Br)o1`, the lipid storage change, negative = inhibition is 10.4% [at 0.0737 µM] (inactive). Regarding `COc1ccc(-c2n[nH]c(=S)n2N)c(OC)c1`, the Potency entry is “inactive” and the cell number change is -28.8%. For `O=S(=O)(c1ccccc1)c1nnn2c1nc(NC1CCN(Cc3ccccc3)CC1)c1ccccc12` the same measures were “inactive” and 0.895%.

Consider `Cc1ccc(N2C(=O)N3[C@H](c4cccc(C)c4)[C@@H]4C(=O)N(Cc5ccccc5)C(=O)[C@@H]4[C@]3(C)C2=O)cc1`, for which the Potency result is “inactive” and the cell number change is -18.1%. With `COc1ccccc1N1CCN(C(c2cccs2)c2nnnn2C2CCCC2)CC1` (stereo not given), the Potency entry is “inactive” and the cell number change was found to be -7.64%. In the case of `COc1ccc(C)cc1N(CC(N)=O)S(=O)(=O)c1ccc(C)cc1`, the Potency entry was “inactive” and the cell number change came out at -13.9%. As to `Cc1cc(NC(=O)Cn2nc3c(cc2=O)CCCC3)ccc1Br`, the Potency entry was “inactive” and the cell number change turned out to be 19.1%.

As for `Cc1cc(C)n2c(SCC(C)C)nnc2n1`, the Potency entry was “inactive” and the cell number change was -0.577%. In the same order, the values of `N#C/C(=C\c1ccc(-c2ccccc2C(=O)O)o1)c1nc2ccccc2[nH]1` are “inactive” and -1.22%. For `O=C(CSc1nccn1Cc1ccco1)Nc1ccccc1` the same measures were “inactive” and 2.09%. In the same order, the values of `O=C(Nc1nc2ccccc2s1)C1CC(=O)N(c2ccc(Br)cc2)C1` (stereo not given) are “inactive” and 1.03%.

In the case of `CCOC(=O)CNC(=O)CSc1nnc(-c2ccco2)n1Cc1ccco1`, the Potency result is “inactive” and the cell number change was -21.7%. In the same order, the values of `COc1ccc(NC(=O)C2CCN(S(=O)(=O)c3c(C)noc3C)CC2)cc1OC` are “inactive” and 0.165%. For `CCOC(=O)CN1NC2(CCC(C)CC2)NC1=S` (stereo not given) the same measures were 18.4 µM (active) and 16.5%. For `O=C(Nc1ccccc1C(=O)Nc1ccccn1)c1cccc([N+](=O)[O-])c1` the same measures were “inactive” and 6.61%.

For the molecule `CC(C(=O)NCC1(c2ccccc2)CCCC1)N1CCOCC1` (stereo not given), the Potency result is “inactive” and the cell number change came out at 9.07%. In the same order, the values of `COc1ccc(-n2c(C)ccc2-c2ccccc2)cn1` are 14.6 µM (active) and 3.52%.

Consider `Cc1cccc(-n2c(=S)[nH]c3nc4c(cc3c2=O)COC(C)(C)C4)c1`, for which the Potency result was “inactive” and the cell number change came out at 18.9%.

As to `Cn1ccs/c1=N\S(=O)(=O)c1ccc(C(C)(C)C)cc1`, the Potency is 16.4 µM (active) and the cell number change turned out to be -15.3%.
